Results: the supplement of paper PMC11732987, “Enantioselective OTUD7B fragment discovery through chemoproteomics screening and high-throughput optimisation” (Communications Chemistry, 2025)

Legend:
Test in all cases: log2 ratio of Biotin-Ahx-Ub-VS probe labelling (fragment/DMSO); higher = less target engagement (more negative = stronger competition), active = hit call of the paper (q ≤ 0.05, log2 ratio ≤ -1)
Details in all cases: compound concentration: 200 uM; treatment time: 3 h
ALG13 = target: T1, ALG13 (UniProt Q9NP73)
T1 sequence (whole entry): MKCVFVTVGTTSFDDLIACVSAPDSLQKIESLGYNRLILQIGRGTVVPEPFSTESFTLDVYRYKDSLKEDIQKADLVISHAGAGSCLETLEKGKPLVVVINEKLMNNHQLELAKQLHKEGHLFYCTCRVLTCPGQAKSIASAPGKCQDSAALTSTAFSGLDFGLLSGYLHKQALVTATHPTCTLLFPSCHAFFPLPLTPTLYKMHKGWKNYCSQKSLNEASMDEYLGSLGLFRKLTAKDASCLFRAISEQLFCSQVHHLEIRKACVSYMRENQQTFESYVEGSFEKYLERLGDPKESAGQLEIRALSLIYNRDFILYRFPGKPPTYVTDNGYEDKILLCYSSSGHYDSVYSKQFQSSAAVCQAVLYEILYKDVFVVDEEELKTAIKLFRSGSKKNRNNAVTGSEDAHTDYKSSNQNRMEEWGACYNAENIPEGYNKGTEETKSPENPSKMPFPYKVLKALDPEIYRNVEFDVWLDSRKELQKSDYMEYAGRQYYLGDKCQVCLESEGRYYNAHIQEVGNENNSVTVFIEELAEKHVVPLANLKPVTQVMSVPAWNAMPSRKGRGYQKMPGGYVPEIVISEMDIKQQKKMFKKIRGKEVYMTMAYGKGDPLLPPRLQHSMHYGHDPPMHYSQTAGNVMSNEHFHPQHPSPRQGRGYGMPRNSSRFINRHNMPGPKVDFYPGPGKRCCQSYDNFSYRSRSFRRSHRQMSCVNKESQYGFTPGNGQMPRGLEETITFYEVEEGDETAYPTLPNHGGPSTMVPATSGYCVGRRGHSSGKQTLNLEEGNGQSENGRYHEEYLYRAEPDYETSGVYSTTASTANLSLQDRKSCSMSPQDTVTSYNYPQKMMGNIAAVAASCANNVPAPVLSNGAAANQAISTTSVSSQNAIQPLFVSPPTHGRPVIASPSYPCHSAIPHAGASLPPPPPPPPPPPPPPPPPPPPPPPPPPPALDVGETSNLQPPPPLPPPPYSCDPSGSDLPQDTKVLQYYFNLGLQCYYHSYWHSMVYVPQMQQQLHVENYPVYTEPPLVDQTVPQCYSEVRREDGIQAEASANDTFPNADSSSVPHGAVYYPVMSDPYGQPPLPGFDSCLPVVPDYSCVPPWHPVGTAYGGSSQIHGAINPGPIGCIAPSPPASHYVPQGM
In short: (§1)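 Lysate from HEK293T cells, 495 µg per sample in Tris/CHAPS/IGEPAL buffer with protease inhibitors, was treated for 3 h in triplicate with fragment at 200 µM or vehicle. Biotin-Ahx-Ub-VS was next added at 0.5 µM final for 1 h. The labelled DUBs were enriched with NeutrAvidin, digested with LysC and trypsin, and run by diaPASEF LC-MS/MS, with values given as average log2 fragment/vehicle ratios by unpaired t-test on global-median-normalised Spectronaut quantities of proteins with ≥2 unique peptides.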

ATXN3 = ATXN3 (UniProt P54252)
In short: as §1

BAP1 = target: T2, BAP1 (UniProt Q92560)
T2 sequence (whole entry): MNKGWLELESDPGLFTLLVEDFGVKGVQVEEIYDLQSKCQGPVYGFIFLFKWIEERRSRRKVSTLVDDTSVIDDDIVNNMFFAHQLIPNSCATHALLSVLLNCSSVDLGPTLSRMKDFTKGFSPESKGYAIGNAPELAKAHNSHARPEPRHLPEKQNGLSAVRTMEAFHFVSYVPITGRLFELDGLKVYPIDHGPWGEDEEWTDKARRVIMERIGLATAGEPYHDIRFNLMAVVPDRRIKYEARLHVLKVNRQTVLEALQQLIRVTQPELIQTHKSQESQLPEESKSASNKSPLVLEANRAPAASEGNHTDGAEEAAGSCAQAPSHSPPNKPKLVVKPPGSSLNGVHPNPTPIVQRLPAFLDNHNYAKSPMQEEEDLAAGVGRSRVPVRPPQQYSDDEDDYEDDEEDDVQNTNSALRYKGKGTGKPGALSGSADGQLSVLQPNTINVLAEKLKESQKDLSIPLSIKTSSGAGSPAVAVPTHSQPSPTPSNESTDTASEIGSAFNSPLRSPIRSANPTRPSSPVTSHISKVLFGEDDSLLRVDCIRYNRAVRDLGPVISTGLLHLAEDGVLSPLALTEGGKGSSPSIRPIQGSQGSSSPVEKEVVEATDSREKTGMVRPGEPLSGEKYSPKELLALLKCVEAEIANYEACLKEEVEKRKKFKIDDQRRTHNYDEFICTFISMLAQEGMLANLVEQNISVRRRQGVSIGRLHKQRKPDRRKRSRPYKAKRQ
In short: as §1

EIF3F = EIF3F (UniProt O00303)
In short: as §1

EIF3H = EIF3H (UniProt O15372)
In short: as §1

FAM105A = target: T3, FAM105A (UniProt Q9NUU6)
T3 sequence (whole entry): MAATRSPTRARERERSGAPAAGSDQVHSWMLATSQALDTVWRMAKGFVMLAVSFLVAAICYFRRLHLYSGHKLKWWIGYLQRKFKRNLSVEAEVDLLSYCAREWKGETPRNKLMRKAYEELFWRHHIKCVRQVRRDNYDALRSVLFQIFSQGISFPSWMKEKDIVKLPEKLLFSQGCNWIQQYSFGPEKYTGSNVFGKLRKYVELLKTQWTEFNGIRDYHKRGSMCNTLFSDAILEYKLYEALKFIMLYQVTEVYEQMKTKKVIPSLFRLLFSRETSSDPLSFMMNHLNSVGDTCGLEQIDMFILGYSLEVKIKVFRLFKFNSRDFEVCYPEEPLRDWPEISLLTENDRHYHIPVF
In short: as §1

OTUB1 = OTUB1 (UniProt Q96FW1)
In short: as §1

OTUD4 = target: T4, OTUD4 (UniProt Q01804)
T4 sequence (whole entry): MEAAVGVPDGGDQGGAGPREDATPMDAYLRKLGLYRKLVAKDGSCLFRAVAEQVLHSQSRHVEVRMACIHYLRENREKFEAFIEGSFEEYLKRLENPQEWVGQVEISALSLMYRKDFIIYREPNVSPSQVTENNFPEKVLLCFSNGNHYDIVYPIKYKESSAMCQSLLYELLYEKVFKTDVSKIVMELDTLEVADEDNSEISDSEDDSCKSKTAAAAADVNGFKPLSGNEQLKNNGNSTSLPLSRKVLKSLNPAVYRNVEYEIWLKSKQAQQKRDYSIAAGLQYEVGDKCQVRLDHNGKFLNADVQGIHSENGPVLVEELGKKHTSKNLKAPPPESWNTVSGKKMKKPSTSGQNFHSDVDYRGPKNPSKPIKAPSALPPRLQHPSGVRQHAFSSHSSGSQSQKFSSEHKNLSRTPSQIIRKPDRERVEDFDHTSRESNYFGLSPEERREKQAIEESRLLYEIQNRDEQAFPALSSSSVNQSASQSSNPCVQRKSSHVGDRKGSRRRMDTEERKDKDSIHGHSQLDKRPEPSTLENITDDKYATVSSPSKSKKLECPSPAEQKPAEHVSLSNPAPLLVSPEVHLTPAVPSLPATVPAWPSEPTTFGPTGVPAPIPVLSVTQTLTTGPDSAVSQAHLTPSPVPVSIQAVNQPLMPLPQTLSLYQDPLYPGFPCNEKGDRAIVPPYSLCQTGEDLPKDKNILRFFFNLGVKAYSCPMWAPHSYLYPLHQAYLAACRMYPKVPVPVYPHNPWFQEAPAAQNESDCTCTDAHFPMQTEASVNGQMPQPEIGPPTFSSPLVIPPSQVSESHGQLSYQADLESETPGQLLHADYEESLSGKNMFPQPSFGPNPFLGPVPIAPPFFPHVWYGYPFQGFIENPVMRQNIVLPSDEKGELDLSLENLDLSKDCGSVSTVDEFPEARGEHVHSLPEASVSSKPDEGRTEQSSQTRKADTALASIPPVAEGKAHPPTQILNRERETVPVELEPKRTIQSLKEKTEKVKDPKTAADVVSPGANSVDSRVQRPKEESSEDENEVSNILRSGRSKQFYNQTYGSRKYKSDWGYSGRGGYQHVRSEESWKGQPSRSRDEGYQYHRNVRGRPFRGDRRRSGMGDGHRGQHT
In short: as §1

OTUD5 = target: T5, OTUD5 (UniProt Q96G74)
T5 sequence (whole entry): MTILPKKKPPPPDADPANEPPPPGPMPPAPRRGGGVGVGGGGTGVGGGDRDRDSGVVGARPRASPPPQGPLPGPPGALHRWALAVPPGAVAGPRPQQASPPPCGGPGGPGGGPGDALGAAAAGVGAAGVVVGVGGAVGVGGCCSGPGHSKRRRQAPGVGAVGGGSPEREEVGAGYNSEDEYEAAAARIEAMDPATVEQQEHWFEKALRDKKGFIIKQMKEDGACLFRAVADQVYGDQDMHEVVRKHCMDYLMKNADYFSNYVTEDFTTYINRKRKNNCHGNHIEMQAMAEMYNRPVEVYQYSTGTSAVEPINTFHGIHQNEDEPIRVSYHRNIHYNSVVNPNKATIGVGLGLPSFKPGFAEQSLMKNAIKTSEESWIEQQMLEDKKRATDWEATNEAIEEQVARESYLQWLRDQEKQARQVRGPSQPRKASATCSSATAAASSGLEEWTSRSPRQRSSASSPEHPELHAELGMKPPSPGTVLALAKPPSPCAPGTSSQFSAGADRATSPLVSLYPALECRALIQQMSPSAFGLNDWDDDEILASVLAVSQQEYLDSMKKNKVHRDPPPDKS
In short: as §1

Measured: log2 ratio of Biotin-Ahx-Ub-VS probe labelling

Sequence of ATXN3 (P54252 whole entry): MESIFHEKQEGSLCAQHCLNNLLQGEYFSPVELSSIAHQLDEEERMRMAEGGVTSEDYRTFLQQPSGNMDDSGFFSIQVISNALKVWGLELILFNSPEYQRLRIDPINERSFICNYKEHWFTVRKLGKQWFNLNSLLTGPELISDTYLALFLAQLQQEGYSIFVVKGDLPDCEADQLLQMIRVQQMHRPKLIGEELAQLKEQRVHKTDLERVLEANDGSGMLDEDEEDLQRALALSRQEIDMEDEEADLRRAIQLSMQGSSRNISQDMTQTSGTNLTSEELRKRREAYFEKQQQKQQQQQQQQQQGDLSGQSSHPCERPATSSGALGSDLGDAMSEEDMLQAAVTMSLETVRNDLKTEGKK
Sequence of EIF3H (O15372 whole entry): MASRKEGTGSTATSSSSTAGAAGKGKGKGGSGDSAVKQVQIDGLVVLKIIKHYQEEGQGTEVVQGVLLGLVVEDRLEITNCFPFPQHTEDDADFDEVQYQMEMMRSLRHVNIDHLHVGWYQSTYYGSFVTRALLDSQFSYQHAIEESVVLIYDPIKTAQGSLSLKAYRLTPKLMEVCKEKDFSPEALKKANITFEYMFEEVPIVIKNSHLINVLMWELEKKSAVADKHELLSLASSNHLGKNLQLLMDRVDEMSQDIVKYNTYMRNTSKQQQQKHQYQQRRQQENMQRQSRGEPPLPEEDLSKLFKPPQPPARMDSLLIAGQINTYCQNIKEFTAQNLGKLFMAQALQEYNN
Sequence of EIF3F (O00303 whole entry): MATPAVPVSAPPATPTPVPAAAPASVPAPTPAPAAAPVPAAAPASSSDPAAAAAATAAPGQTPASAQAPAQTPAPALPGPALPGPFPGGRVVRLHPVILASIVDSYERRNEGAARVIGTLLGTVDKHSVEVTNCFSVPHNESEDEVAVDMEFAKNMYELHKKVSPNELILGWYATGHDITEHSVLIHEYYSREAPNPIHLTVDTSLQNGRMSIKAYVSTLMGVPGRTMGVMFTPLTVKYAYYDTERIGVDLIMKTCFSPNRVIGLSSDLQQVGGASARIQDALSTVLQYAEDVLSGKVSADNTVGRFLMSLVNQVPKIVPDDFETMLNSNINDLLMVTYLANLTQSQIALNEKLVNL
Sequence of OTUB1 (Q96FW1 whole entry): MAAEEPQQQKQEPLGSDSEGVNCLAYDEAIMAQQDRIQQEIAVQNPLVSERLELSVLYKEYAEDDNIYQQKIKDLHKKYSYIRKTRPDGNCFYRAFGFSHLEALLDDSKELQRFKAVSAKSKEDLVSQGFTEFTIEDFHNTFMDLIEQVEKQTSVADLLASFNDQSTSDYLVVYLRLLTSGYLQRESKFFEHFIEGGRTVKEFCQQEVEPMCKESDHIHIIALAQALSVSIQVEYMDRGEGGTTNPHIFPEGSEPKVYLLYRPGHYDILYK

Cc1ncsc1CCNC(=O)CCl
inactive: ATXN3 0.0484 | BAP1 -0.27 | EIF3F 0.501 | EIF3H 0.195 | FAM105A 0.185 | OTUB1 0.885 | OTUD4 -0.271 | OTUD5 0.163
active: ALG13 -1.18
